Results as given in PubChem BioAssay AID2796 (The Scripps Research Institute Molecular Screening Center, 2010).
Among all 320,000 compounds or so, about 8,000 (2.5%) were called active. The sample holds actives, similar compounds and a random draw of the others, so the mix is not that of the screen. No stated cut-off is given here; in the data, active means activation above about 47%; inactive means the rest.

The compounds below were run against Aryl hydrocarbon receptor (Homo sapiens) (UniProt P35869) (assay: AHR activators, primary screen, cell-based, luminescence, luciferase reporter, human (AID 2796;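 further: 0% = vehicle wells and 100% = reference agonist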)). Settings: AHR-responsive luciferase reporter cells, at 5 µM, active compounds read high.
Chain of Aryl hydrocarbon receptor (Homo sapiens) (P35869 whole entry, looked up): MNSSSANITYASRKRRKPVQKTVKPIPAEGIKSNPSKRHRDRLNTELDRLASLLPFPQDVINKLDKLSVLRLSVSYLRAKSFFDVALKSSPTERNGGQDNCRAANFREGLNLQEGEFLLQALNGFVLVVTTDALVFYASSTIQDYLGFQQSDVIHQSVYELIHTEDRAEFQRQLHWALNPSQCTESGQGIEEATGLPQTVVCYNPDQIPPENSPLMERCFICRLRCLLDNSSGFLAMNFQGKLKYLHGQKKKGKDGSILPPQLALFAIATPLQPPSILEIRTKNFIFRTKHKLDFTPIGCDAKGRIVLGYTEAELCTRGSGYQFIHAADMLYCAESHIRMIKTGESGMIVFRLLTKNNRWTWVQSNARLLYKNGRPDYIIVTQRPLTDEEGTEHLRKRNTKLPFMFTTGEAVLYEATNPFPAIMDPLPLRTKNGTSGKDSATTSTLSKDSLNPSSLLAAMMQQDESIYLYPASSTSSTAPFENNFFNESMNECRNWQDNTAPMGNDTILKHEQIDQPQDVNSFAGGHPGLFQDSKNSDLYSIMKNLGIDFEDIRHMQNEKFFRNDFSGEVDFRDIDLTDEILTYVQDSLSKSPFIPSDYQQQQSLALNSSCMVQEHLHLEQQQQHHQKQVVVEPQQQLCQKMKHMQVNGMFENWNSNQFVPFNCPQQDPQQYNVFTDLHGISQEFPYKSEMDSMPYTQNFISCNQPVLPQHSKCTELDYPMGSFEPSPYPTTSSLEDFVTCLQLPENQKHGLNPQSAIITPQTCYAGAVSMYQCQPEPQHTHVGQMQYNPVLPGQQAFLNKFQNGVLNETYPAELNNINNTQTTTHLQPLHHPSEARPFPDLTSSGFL

Structure (SMILES)	activation
O=c1ccc2cc(S(=O)(=O)Nc3ccccc3F)ccc2o1	-0.99% (inactive)
COc1cccc(/C=C/C(=O)Nc2ccc3c(c2)OCCO3)c1	-3.92% (inactive)
NC(=O)c1ccccc1N=Cc1ccc2ccccc2c1	87.6% (active)
COc1ccc(NC(=O)c2cc([N+](=O)[O-])ccc2NC(=O)CNC2CCCCC2C)c(OC)c1 (stereo not given)	47.4% (active)
COc1ccc(NS(=O)(=O)c2cc(NC(=O)c3ccc(S(=O)(=O)N(C)C)cc3)ccc2N2CCOCC2)cc1	0.52% (inactive)
NC(=O)c1cc2ccccc2o/c1=N/NC(=O)c1cccc(F)c1	52.6% (active)
O=C(c1ccc(-c2ccccc2)cc1)C1CCCN(C(=O)c2cncs2)C1 (stereo not given)	37.6% (inactive)
Cn1c(=NC(=O)c2ccco2)sc2cccc(F)c21	58% (active)
CCc1ccc(Oc2nc([N+](=O)[O-])nn2C)cc1	-3.57% (inactive)
Cc1nn(Cc2ccccc2Cl)c(C)c1NC(=O)Cn1nc([N+](=O)[O-])c(Cl)c1C	0.37% (inactive)
O=C1/C(=C/c2ccc3c(c2)OCO3)CCC/C1=C\c1ccc2c(c1)OCO2	72.7% (active)
CN1C(=O)/C(=C\c2cc(Br)cs2)c2ccccc21	62.1% (active)
CC(C)NS(=O)(=O)c1ccc(NC(=O)c2cccnc2)cc1	0.76% (inactive)
COc1cc(/C=N/NC(=O)CNC(=O)c2ccncc2)ccc1OC(C)=O	0.59% (inactive)
CC(C)CNC(=O)C(=O)NCc1ccccc1	-0.83% (inactive)
CCOCCCN(C)C1CCN(C(=O)c2oc3ccccc3c2NC(=O)COc2cccc(C)c2)CC1	-0.33% (inactive)
COc1cc(OC)c(NS(=O)(=O)c2cn(C)cn2)cc1Cl	-0.48% (inactive)
CCOC(=O)c1nc(Nc2ccc(C(=O)OC)cc2)c2ccccc2n1	1.95% (inactive)
CCc1ccccc1N(CC(=O)N1CCN(c2ccccc2F)CC1)S(C)(=O)=O	-0.81% (inactive)
C=CCc1cccc2cc(C(=O)Nc3ccc(NC(C)=O)cc3)c(=O)oc12	16.9% (inactive)

Structure (SMILES)	activation
CCN(Cc1nc2ccccc2c(=O)[nH]1)Cc1cc(=O)oc2cc(C)c(C)cc12	0.64% (inactive)
Cc1ccc(F)cc1NC(=O)N1CCCN(c2ccc(C(F)(F)F)cn2)CC1	-3.14% (inactive)
COC(=O)c1ccc(COC(=O)CNC(=O)c2cccc(OC)c2)o1	0.14% (inactive)
O=C(CSc1nc2ccccc2[nH]1)Nc1nc(-c2ccccc2)c(-c2ccccc2)o1	5.78% (inactive)
O=C(NCc1cccnc1)c1ccc(CS(=O)(=O)c2ccc(Br)cc2)o1	77.4% (active)
CCCNC(=S)NC1CC2CCCC(C1)N2CC(C)C (stereo not given)	2.13% (inactive)
CCOC(=O)C1=NNC2(c3ccc(Cl)cc3)C(=O)N(c3cc(C)cc(C)c3)C(=O)C12 (stereo not given)	5.66% (inactive)
CCN(CC)S(=O)(=O)c1ccc(N2CCCC2)c(NC(=O)c2ccc([N+](=O)[O-])o2)c1	0.5% (inactive)
CCOC(=O)c1c(C)n(C)c2ccc(OC)c(NC(=O)CN3CCC4(CC3)OCCO4)c12	0.77% (inactive)
CSc1ncccc1C(=O)NC1CCCCCC1	-0.02% (inactive)
CCN(c1ccccc1)S(=O)(=O)c1ccc2[nH]c(=O)[nH]c2c1	7.41% (inactive)
O=C1CCc2cc(S(=O)(=O)Nc3ccc(C(F)(F)F)cc3)cc3c2N1CC3	-2.33% (inactive)
COc1ccc(CCOC2OC(CO)C(OC(=O)/C=C/c3ccc(O)c(OC)c3)C(O[C@H]3O[C@@H](C)[C@H](O)[C@@H](O)[C@H]3O)C2O)cc1O (stereo not given in full)	1.88% (inactive)
NS(=O)(=O)c1ccc(N=Nc2c(O)[nH]c3ccc(Br)cc23)cc1	-10.5% (inactive)
O=C(CSc1nn(-c2ccc(F)cc2)c(=S)s1)NC1CCS(=O)(=O)C1 (stereo not given)	3.28% (inactive)
COc1ccc(-c2csc(NC(=O)COC(=O)c3ccc(Br)o3)n2)cc1	15.7% (inactive)
Cc1cc(C(=O)NNC(=O)CCC2CCCCC2)c(C)o1	1.65% (inactive)
O=C(COc1ccc(-c2ccccc2)cc1)NN=C1CCCC1	52.1% (active)
COc1cccc(-c2ccc3c(c2)S(=O)(=O)c2cccc(C(=O)O)c2C3=O)c1OC	-3.31% (inactive)
COc1ccc(/C=N\NC(=O)c2sc(N)nc2C)cc1OC	77.3% (active)

Structure (SMILES)	activation
O=S(=O)(Nc1cc(S(=O)(=O)N2CCOCC2)ccc1N1CCCC1)c1cccs1	1.52% (inactive)
CCOC(=O)c1nc(-c2ccc3c(c2)OCO3)[nH]c1C	102% (active)
CNS(=O)(=O)c1ccc(C(=O)NCC(=O)NCCc2ccc3c(c2)OCCO3)cc1	-1.1% (inactive)
O=C(CCCCn1c(=O)[nH]c2ccccc2c1=O)NCc1ccc2c(c1)OCO2	79.9% (active)
O=C(Nc1ccccc1Cl)N1CCN(c2ccc3nncn3n2)CC1	-1.87% (inactive)
O=C(Nc1ccccc1F)c1ccc2c(c1)OCO2	7.6% (inactive)
Nc1c(N(CCO)C(=O)C2CCCCC2)c(=O)[nH]c(=O)n1Cc1ccccc1	0.25% (inactive)
CN(C)c1ccc(CNC2C3CC4CC(C3)CC2C4)cc1 (stereo not given)	1.86% (inactive)
Cc1ccc(-c2noc(CNC(=O)c3ccoc3C)n2)cc1	6.22% (inactive)
CCN(CC)C(=O)COc1coc(CN2CCN(Cc3ccccc3)CC2)cc1=O	-1.36% (inactive)
CCOC(=O)C1(Cc2ccccc2C)CCCN(C(=O)c2ccc(COC)o2)C1 (stereo not given)	20.8% (inactive)
COc1cc(SC#N)ccc1N=Cc1c(C)[nH]n(-c2ccc(C)cc2)c1=O	71.7% (active)
CCCCCCC(=O)Nc1nc(C)c(-c2csc(Nc3cc(Cl)ccc3OC)n2)s1	40.2% (inactive)
Cc1ccc(C)c(NC(=O)COC(=O)CSc2ccccc2)c1	-0.94% (inactive)
Cc1cc2c(=O)n(C)c(SCC(=O)c3cc4ccccc4o3)nc2s1	15.9% (inactive)
CCc1cc2c(=O)c(-c3ccc(F)cc3)c(C(F)(F)F)oc2cc1OCC(=O)O	8.09% (inactive)
COc1ccc(/C=N/NC(=O)c2ccc3c(c2)OCCO3)c(OC)c1	2.32% (inactive)
CC1CCCCC12NC(=O)N(CC(=O)Nc1ccc(S(=O)(=O)Nc3ncccn3)cc1)C2=O (stereo not given)	0.23% (inactive)
Cc1ccc(C(=O)NNC(=O)c2cccs2)cc1	-3.24% (inactive)
CC(C)=CCN1CCN(Cc2ccc(Oc3ncccn3)cc2)CC1CCO (stereo not given)	-1.11% (inactive)
